According to the supplement of paper PMC11732987, “Enantioselective OTUD7B fragment discovery through chemoproteomics screening and high-throughput optimisation” (Communications Chemistry, 2025):

Assays:
Test in all cases: log2 ratio of Biotin-Ahx-Ub-VS probe labelling (fragment/DMSO); higher = less target engagement (more negative = stronger competition), active = hit call of the paper (q ≤ 0.05, log2 ratio ≤ -1)
Conditions in all cases: compound concentration: 200 uM; treatment time: 3 h
[1] = target: USP34 (UniProt Q70CQ2)
USP34, sequence (Q70CQ2 whole entry, the tested form may be a part): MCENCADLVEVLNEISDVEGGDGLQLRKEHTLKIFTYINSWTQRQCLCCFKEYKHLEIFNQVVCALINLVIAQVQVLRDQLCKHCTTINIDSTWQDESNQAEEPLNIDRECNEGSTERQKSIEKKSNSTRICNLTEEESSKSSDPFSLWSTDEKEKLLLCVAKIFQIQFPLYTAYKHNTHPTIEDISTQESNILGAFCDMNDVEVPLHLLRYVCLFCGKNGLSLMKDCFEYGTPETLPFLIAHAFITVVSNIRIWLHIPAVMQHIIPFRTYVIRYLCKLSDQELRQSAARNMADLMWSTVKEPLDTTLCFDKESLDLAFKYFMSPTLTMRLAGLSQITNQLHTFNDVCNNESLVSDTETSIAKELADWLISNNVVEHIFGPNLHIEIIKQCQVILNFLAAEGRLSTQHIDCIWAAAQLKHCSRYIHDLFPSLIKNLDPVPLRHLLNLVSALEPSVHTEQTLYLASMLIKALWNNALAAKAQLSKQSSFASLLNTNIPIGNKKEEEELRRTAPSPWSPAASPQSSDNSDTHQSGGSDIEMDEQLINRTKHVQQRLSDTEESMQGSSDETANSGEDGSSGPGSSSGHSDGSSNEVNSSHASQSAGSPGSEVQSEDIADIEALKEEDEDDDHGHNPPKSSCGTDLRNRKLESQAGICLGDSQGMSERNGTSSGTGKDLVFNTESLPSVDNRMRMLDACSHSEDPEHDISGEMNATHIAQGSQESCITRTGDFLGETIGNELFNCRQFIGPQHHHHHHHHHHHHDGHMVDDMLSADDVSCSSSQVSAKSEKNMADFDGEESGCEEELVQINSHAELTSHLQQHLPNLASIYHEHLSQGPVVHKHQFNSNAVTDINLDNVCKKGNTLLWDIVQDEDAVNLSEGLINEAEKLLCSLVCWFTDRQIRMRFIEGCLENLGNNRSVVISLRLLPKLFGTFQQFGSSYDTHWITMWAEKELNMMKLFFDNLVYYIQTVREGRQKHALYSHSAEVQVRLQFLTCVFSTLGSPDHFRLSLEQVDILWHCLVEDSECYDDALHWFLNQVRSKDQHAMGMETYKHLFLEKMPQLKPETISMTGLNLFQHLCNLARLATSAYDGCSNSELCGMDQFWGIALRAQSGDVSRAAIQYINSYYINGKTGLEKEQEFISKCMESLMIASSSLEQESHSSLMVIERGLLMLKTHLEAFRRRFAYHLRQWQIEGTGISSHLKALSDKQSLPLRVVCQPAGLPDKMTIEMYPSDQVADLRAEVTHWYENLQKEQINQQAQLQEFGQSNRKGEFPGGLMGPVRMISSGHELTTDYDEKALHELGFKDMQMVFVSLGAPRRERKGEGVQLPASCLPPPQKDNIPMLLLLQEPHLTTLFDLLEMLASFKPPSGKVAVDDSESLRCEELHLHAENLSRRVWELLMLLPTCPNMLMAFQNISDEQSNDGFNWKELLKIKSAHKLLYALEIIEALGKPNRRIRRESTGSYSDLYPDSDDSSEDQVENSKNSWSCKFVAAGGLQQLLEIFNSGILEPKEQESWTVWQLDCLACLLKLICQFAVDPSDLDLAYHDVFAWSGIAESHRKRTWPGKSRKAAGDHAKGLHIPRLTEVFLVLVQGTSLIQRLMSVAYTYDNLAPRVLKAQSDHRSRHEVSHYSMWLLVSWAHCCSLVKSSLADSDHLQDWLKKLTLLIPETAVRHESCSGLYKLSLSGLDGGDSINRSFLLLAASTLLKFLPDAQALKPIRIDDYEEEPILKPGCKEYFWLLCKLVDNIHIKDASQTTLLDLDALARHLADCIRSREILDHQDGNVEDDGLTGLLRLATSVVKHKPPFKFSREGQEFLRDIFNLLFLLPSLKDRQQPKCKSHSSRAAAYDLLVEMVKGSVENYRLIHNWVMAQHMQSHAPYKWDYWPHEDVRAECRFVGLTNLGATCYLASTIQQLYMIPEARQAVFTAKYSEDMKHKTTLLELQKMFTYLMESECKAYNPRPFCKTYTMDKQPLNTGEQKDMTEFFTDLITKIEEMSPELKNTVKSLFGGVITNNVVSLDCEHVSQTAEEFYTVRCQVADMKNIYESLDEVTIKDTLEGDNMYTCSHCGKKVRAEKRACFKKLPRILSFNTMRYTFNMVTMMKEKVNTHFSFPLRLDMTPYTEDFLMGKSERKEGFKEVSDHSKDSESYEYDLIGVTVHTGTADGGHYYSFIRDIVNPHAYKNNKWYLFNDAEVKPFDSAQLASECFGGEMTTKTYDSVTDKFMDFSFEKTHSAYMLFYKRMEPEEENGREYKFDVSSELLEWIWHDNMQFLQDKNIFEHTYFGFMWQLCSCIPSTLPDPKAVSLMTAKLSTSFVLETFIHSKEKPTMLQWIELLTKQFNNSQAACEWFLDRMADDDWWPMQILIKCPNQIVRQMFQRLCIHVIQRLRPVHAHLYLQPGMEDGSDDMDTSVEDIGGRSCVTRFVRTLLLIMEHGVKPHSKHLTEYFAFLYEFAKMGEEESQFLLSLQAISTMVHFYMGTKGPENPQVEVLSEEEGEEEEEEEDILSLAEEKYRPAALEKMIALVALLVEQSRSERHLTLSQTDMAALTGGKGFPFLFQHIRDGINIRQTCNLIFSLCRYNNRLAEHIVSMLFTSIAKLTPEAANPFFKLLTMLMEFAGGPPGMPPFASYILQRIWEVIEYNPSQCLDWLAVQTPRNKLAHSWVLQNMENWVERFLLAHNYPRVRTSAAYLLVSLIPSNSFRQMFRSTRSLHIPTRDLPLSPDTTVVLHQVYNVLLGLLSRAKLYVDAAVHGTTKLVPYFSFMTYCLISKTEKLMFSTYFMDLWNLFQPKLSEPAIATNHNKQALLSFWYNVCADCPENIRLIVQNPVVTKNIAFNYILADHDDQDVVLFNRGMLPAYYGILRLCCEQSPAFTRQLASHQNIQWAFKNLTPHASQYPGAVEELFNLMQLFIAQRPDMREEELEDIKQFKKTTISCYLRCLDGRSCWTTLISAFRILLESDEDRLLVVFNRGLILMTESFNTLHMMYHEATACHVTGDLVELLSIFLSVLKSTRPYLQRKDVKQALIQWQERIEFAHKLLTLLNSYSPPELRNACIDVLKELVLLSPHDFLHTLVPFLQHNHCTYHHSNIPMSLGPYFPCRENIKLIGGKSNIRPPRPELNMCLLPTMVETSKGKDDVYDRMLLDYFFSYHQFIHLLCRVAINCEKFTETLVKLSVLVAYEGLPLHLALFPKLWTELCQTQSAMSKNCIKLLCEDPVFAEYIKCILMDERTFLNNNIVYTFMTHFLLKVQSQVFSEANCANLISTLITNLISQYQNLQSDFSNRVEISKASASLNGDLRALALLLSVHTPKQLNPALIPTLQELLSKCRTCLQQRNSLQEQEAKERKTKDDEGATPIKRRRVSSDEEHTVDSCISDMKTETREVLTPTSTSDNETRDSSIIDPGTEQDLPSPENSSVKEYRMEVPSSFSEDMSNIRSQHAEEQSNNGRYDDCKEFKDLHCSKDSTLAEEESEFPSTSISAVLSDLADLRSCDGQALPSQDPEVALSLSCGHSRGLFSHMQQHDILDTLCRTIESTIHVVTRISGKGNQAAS
Procedure, shortened: (§1)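 HEK293T lysate, 495 µg per sample in Tris/CHAPS/IGEPAL buffer with protease inhibitors, was treated in triplicate with fragment at 200 µM or vehicle for 3 h and then with Biotin-Ahx-Ub-VS at 0.5 µM final for 1 h. Labelled DUBs were NeutrAvidin-enriched, digested with LysC and trypsin, and run by diaPASEF LC-MS/MS. Spectronaut label-free quantities were global-median-normalised, and values are average log2 fragment/vehicle ratios by unpaired t-test on proteins with ≥2 unique peptides.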

[2] = target: T1, USP36 (UniProt Q9P275)
T1 sequence (whole entry): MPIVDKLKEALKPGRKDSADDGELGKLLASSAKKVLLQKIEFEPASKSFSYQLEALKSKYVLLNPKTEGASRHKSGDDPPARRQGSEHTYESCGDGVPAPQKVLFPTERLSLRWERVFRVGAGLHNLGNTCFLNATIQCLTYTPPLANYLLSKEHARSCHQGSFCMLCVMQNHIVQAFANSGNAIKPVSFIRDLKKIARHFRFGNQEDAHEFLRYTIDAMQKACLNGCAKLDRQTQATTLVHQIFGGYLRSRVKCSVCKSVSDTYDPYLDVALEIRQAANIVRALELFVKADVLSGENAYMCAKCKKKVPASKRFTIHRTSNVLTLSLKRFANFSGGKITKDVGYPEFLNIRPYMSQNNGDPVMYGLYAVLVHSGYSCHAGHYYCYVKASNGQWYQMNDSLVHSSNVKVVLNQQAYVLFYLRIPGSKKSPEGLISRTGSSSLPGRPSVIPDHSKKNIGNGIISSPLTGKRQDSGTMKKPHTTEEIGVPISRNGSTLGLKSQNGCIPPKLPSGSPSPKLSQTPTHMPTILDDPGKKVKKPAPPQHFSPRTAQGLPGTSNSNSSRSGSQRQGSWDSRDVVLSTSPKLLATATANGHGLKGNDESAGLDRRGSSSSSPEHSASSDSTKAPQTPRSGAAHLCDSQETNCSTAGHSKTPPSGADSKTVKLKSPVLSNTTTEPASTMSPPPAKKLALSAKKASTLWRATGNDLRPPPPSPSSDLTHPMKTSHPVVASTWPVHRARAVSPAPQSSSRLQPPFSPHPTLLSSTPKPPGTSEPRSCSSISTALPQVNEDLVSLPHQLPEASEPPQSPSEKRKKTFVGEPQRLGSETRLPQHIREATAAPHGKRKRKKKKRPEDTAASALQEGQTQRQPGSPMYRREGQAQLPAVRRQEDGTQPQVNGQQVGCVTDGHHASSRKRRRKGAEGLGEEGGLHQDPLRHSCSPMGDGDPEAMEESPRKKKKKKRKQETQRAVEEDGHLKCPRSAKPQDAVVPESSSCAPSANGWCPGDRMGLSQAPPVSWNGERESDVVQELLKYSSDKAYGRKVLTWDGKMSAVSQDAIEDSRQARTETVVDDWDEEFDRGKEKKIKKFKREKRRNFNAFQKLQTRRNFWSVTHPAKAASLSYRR
Procedure, shortened: as §1

[3] = target: T2, USP38 (UniProt Q8NB14)
T2 sequence (whole entry): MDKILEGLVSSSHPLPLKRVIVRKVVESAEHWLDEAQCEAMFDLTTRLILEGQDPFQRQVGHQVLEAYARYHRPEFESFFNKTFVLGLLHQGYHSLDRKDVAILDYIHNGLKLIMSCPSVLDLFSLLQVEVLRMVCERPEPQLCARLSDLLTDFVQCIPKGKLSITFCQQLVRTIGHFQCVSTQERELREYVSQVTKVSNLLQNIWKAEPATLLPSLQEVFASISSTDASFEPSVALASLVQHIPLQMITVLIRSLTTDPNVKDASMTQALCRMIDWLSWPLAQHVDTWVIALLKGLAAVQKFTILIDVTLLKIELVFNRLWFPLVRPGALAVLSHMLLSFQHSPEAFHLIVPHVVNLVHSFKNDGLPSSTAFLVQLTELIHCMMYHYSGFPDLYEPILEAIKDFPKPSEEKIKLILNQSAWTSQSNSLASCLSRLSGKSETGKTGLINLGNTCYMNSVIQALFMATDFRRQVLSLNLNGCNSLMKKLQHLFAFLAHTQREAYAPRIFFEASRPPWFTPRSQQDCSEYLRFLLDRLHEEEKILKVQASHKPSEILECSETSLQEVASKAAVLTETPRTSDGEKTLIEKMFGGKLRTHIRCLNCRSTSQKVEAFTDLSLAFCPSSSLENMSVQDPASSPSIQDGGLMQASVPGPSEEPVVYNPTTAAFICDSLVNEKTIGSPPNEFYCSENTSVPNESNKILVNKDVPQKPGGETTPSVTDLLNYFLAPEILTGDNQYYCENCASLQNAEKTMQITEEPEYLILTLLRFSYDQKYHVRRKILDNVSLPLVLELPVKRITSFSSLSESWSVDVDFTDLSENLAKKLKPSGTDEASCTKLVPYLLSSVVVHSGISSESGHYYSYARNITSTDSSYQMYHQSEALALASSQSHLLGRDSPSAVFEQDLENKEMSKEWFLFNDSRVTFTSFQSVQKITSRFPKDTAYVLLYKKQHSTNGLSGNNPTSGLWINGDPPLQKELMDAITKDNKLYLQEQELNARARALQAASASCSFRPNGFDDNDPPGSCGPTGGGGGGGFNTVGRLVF
Procedure, shortened: as §1

[4] = target: T3, USP39 (UniProt Q53GS9)
T3 sequence (whole entry): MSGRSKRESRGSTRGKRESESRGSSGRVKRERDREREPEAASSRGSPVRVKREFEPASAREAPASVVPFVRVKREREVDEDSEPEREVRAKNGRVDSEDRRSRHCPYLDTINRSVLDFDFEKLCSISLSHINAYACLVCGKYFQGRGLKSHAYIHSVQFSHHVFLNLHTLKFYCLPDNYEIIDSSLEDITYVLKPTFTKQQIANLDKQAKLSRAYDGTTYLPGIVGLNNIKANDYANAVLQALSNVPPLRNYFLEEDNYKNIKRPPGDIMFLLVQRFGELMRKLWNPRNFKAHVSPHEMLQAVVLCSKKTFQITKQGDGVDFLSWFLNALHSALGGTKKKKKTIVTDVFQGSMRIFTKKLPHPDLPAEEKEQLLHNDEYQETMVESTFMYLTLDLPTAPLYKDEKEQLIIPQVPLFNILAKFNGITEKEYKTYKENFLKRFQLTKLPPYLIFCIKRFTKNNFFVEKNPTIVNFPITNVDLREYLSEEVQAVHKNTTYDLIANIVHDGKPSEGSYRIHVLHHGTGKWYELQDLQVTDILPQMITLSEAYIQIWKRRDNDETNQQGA
Procedure, shortened: as §1

[5] = target: T4, USP4 (UniProt Q13107)
T4 sequence (whole entry): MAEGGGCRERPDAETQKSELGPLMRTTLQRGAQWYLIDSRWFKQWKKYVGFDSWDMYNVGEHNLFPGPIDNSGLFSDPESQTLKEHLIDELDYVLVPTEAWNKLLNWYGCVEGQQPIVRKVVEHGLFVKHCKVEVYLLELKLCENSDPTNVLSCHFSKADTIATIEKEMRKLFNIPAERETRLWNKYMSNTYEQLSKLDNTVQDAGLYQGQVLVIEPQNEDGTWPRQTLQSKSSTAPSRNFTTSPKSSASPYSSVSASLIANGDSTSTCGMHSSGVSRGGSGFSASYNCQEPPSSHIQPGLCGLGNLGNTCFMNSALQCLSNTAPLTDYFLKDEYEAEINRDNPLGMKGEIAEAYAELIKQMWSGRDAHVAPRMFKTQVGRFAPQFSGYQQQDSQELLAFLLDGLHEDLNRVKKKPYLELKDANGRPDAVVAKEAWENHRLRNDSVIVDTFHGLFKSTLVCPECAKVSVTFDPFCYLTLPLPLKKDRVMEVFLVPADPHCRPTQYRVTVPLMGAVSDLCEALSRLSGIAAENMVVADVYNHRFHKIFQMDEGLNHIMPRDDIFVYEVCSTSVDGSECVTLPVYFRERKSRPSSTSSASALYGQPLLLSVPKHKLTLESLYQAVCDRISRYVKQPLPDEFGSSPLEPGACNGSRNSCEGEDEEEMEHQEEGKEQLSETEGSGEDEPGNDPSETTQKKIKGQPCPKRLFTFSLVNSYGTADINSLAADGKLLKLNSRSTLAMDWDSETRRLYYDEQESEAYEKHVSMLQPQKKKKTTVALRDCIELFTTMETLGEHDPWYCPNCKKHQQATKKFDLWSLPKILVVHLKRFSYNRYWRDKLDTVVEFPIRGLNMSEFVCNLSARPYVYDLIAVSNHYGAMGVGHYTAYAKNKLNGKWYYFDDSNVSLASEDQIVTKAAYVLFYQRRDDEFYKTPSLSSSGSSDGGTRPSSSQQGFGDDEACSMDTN
Procedure, shortened: as §1

Measured: log2 ratio of Biotin-Ahx-Ub-VS probe labelling

Cc1ccc(CC(CO)CNC(=O)CCl)cc1 (stereo not given)
inactive: [1] -0.117 | [2] -0.19 | [3] -0.239 | [4] -0.321 | [5] -0.14
